Several values for one entry are separate records, joined by “and”; a condition that tells them apart may be missing. Equal values may be shown once. Records with an inconclusive call do not appear. Activity calls are given as the source filed them. The call rests on the fitted dose curve; in most records, active means well fitted inhibition curve with a large enough effect; inconclusive means small, poorly fitted or top-dose-only effect; inactive means flat fitted curve, though single readings scatter.
Experiments:
[1] = test system: CRL-7250; test: Cytotoxic Profiling of Annotated Libraries Using Quantitative High-Throughput Screening (AID 1296008); conditions: Five cell lines viability, CellTiter-Glo ATP luminescence, 48-72 h; max response: stronger effect = lower value; further: potency means the concentration at half of the fitted maximal effect
Method in brief: (§1)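 Cells exposed to compounds for 48 or 72 hr at 37 degrees Celsius. Viability read as ATP-coupled luminescence with CellTiter-Glo after 10 min at room temperature.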

[2] = test system: HEK293; test: as above; conditions: Five cell lines viability, CellTiter-Glo ATP luminescence, 48-72 h; max response: stronger effect = lower value
Method in brief: as §1

[3] = test system: HaCat; test: as above; conditions: Five cell lines viability, CellTiter-Glo ATP luminescence, 48-72 h; max response: stronger effect = lower value
Method in brief: as §1

[4] = test system: KB-3-1; test: as above; conditions: Five cell lines viability, CellTiter-Glo ATP luminescence, 48-72 h; max response: stronger effect = lower value
Method in brief: as §1

[5] = test system: NIH3T3; test: as above; conditions: Five cell lines viability, CellTiter-Glo ATP luminescence, 48-72 h; max response: stronger effect = lower value
Method in brief: as §1

[6] = test system: HACAT; test: qHTS assay to identify novel small-molecules to repurpose for Merkel cell carcinoma treatment (AID 1296009); conditions: MCC and control cell lines, CellTiter-Glo viability, 72 h; at 44.8 µM (top of the series) unless noted
Method in brief: (§2)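 CellTiter-Glo luminescence after 72 hr compound exposure at 37 degree celsius gave cell viability. Libraries NPC and MIPE were run as 8- and 11-point dose responses; RLUs normalized to DMSO (negative) and no-cell (cytotoxicity) controls.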

[7] = test system: MCC-13; test: as above; conditions: MCC and control cell lines, CellTiter-Glo viability, 72 h; series mostly up to 46 µM
Method in brief: as §2

[8] = test system: MCC-26; test: as above; conditions: MCC and control cell lines, CellTiter-Glo viability, 72 h; series mostly up to 46 µM
Method in brief: as §2

[9] = test system: MKL-1; test: as above; conditions: MCC and control cell lines, CellTiter-Glo viability, 72 h; series mostly up to 46 µM
Method in brief: as §2

[10] = test system: HEK293T; test: as above; conditions: MCC and control cell lines, CellTiter-Glo viability, 72 h; at 44.8 µM (top of the series) unless noted
Method in brief: as §2
Further: nearly all actives have a fitted effect of over 60% in size.
On the % scale 0 is the no-effect control and ±100 the full control effect.

CC(=O)NC(Cc1ccccc1)C(=O)O (stereo not given)
inactive: max response [1] 2.75% | outcome [1] | max response [2] 1.21% and -5.41% | max response [3] -9.27% | outcome [3] | max response [4] 1.12% and 4.36% | max response [5] 0.258% and -10.1% | outcome [6] inactive [at 92 µM] | Potency [7] | Potency [8] | Potency [9]

Cc1cccc(Nc2cc(Cl)nc(SCC(=O)O)n2)c1C
inactive: max response [1] 0.443% and 0.95% | max response [2] 1.85% and -1.17% | max response [3] 1.74% | outcome [3] | max response [4] 6.42% and 8.75% | max response [5] -16.8% and 0.675% | outcome [6] | Potency [7] | Potency [8] | Potency [9]

CC(C)(C)C(=O)C(Oc1ccc(Cl)cc1)n1ccnc1 (stereo not given)
inactive: max response [1] -7.22% | outcome [1] | outcome [2] | max response [3] -9.75% | outcome [3] | max response [4] -11% and -12.3% | max response [5] -7.83% | outcome [5] | outcome [6] | outcome [10] | Potency [7] | Potency [8] | Potency [9]

CCCOC(=O)c1ccccc1
inactive: max response [1] -5.05% | outcome [2] | outcome [3] | max response [4] -10.8% | max response [5] 2.42% | outcome [6] | outcome [10] | Potency [7] | Potency [8] | Potency [9]

CN1CCC[C@@H]1Cc1c[nH]c2ccc(CCS(=O)(=O)c3ccccc3)cc12
inactive: outcome [1] | max response [2] -1.58% | outcome [2] | outcome [3] | max response [4] -5.28% | outcome [4] | max response [5] -4.41% | outcome [5] | outcome [6] | outcome [10] | Potency [7] | Potency [8] | Potency [9]

O=C1c2c(O)cccc2Cc2cccc(O)c21
inactive: max response [1] 0.516% | outcome [2] | outcome [3] | max response [4] -0.793% | max response [5] 4.73% | outcome [6] | outcome [10] | Potency [7] | Potency [8] | Potency [9]

CS(=O)(=O)c1ccc([C@@H](O)[C@@H](CF)NC(=O)C(Cl)Cl)cc1
inactive: max response [1] -8.92% | outcome [1] | max response [3] 3.4% | outcome [3] | max response [4] -19.8% | max response [5] -3.77% and 0.419% | outcome [6] | Potency [7] | Potency [8] | Potency [9]
active: Potency [2] 2990 nM

CC1(C)OC(=O)NC1=O
inactive: max response [1] 4.73% | outcome [2] | outcome [3] | max response [4] 1.34% | max response [5] 3.48% | outcome [6] | outcome [10] | Potency [7] | Potency [8] | Potency [9]

CCCc1c(OCCCCc2nn[nH]n2)ccc(C(C)=O)c1O
inactive: max response [1] -1.12% | outcome [2] | outcome [3] | max response [4] -12.2% | max response [5] 2.45% | outcome [6] | outcome [10] | Potency [7] | Potency [8] | Potency [9]

Nc1nc2c(ncn2CCC(CO)CO)c(=O)[nH]1
inactive: max response [1] -22.4% and -4.66% | max response [2] -4.76% and -4.47% | outcome [3] | max response [4] 13.5% and 1.71% | max response [5] 1.75% | outcome [5] | outcome [6] | Potency [7] | Potency [8] | Potency [9]

COc1ccc2[nH]c(S(=O)Cc3ncc(C)c(OC)c3C)nc2n1 (stereo not given)
inactive: outcome [1] | outcome [2] | max response [3] -5.32% | outcome [3] | max response [5] 3.86% | outcome [5] | outcome [6] | outcome [10] | Potency [7] | Potency [8] | Potency [9]

C[C@@H]1C[C@H]2[C@@H]3C[C@H](F)C4=CC(=O)C=C[C@]4(C)[C@@]3(F)[C@@H](O)C[C@]2(C)[C@@]1(O)C(=O)CO
inactive: max response [1] -4.29% | outcome [1] | max response [2] -7.17% | outcome [2] | max response [3] -8.88% and 2.84% | max response [4] 18.2% | outcome [4] | max response [5] -2.74% and -3.01% | outcome [10] | Potency [7] | Potency [8] | Potency [9]

CCOC(CN1CCN(CC(C)C(=O)c2ccccc2)CC1)c1ccccc1 (stereo not given)
inactive: max response [1] -5.72% | max response [2] -4.15% | max response [3] -8.79% | outcome [3] | max response [4] 0.981% and -11.3% | max response [5] -6.68% | outcome [5] | outcome [6] inactive [at 17.4 µM] | Potency [7] | Potency [8] | Potency [9]

CNC(=O)Oc1ccc2c(c1)[C@]1(C)CCN(C)[C@@H]1N2C
inactive: outcome [1] | outcome [2] | max response [3] -0.257% | outcome [3] | max response [5] -4.44% | outcome [5] | outcome [6] | outcome [10] | Potency [7] | Potency [8] | Potency [9]

CC(C)(C(=O)O)c1ccc(C(O)CCCN2CCC(C(O)(c3ccccc3)c3ccccc3)CC2)cc1 (stereo not given)
inactive: max response [1] -9.99% | outcome [1] | max response [2] 4.11% | outcome [2] | outcome [3] | max response [4] -2.58% and -5.29% | outcome [5] | outcome [6] | outcome [10] | Potency [7] | Potency [8] | Potency [9]
